Reference: PubChem BioAssay
“And” between values parts separate entries of the source, which are not always exact repeats. Equal entries are not always repeated. The source made the active and inactive calls.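 How the source made its calls, unless noted: active means compounds whose cell count with miR-34 switched on is under 0.7 times the count with it off; inactive means the rest.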

Experiments:
[1] = compounds altering circadian rhythm period length – cell-based, LOPAC library, luminescence reporter (AID 2774; call rule not given here;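 further: values are relative to mean of DMSO wells on each plate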); conditions: circadian reporter cells, at 7 µM, actives lie on both sides
[2] = system: Hepatitis C virus NS3 helicase; assay: blockers of NS3h binding to ssDNA – biochemical, fluorescence polarization, LOPAC1280 library, primary screen (AID 687035; in the data active means inhibition above about 37%); conditions: Purified HCV NS3 helicase, Cy5-dT15 ssDNA binding fluorescence polarization; stronger effect = higher value; concentration not given here
[3] = compounds altering Cy5-DNA-NS3h complex signal – biochemical, LOPAC1280, artefact control for HCV NS3 helicase inhibitor project (AID 687037; call rule not given here); conditions: Cy5-DNA-NS3h complex fluorescence interference counterscreen
[4] = viability loss with induced miR-34 in A549 – imaging, A549 dox-inducible miR-34, nuclei and caspase counts, primary screen (AID 1347080); conditions: A549 miR-34 inducible, Hoechst nuclei count, 48 h
[5] = blockers of cellular phospholipid synthesis – cell-based, LOPAC library, screen 4, primary screen (AID 1347384; call rule not given here); conditions: animal cells, phospholipid biosynthesis inhibition screen; at 10 µM
[6] = galactose survival enhancers in mitochondrial complex I cybrids – cell-based, galactose medium, ATP luminescence, primary screen (AID 1645843;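 active means z-score of at least 1.8 in each of two replicates, scored against plate mean and spread of sample wells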;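 further: positive z means more ATP and so rescue of galactose-driven cybrid death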); conditions: complex I mutant cybrid cells, 72 h, stronger effect = higher value
[7] = compounds altering viability of human ES cells (AID 493140; call rule not given here;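 further: cells exposed to compounds for four days before counting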); conditions: human embryonic stem cell survival screen; stronger effect = higher value
[8] = chitosan synthesis blockers in C. neoformans – flow cytometry, Cibacron Brilliant Red staining (AID 1347148; call rule not given here;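 further: compound exposure lasted three days at 37 degrees C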); conditions: Cryptococcus neoformans chitosan, stronger effect = lower value; at 10 µM unless noted
[9] = MELAS cybrid and Rieske KO viability enhancers – cell-based, MELAS cybrids, Rieske KO mouse fibroblasts, CellTiter-Glo, primary screen (AID 1508586;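 active means mean z-score across replicates of 1.96 or higher in either the MELAS or the Rieske mutant cell line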;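 further: z relative to plate mean and SD of compound and empty wells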); conditions: low glucose
[10] = measured here: relative caspase fold change +Dox/-Dox
[11] = measured here: total cells with miR-34 induction, stronger effect = lower value
[12] = measured here: total cells without miR-34 induction
[13] = stronger effect = lower value, cell number ratio, induced over uninduced
[14] = MELAS cybrid survival, CellTiter-Glo 48 h, stronger effect = higher value
[15] = Rieske KO mouse fibroblast survival, CellTiter-Glo 72 h

O=C1CC[C@@]2(O)C3Cc4ccc(O)c5c4C2(CCN3CC2CC2)[C@H]1O5 (stereo partly drawn)
period change [1]: -0.05 h (inactive) | inhibition [2]: -6% (inactive) | fluorescence ratio (interference) [3]: 1 (inactive) | fold change ([4]; stronger effect = lower value): 1.1 (inactive) | fold change [4, 10]: 1.19 | cell count [4, 11]: 11300 | cell count [4, 12]: 10300 | outcome [5]: inactive | z-score [6]: 0.445 (inactive)

C[C@@H]1O[C@@H](O[C@H]2C[C@@H](O)[C@]3(CO)[C@@H]4C(CC[C@]3(O)C2)[C@@]2(O)CC[C@H](C3COC(=O)C3)[C@@]2(C)C[C@H]4O)[C@H](O)[C@H](O)[C@H]1O (stereo partly drawn)
period change [1]: -0.47 h (inactive) | inhibition [2]: -1% (inactive) | fluorescence ratio (interference) [3]: 1 (inactive) | fold change ([4]; stronger effect = lower value): 0.861 (inactive) | fold change [4, 10]: 1.72 | cell count [4, 11]: 370 | cell count [4, 12]: 430 | outcome [5]: inactive | z-score [6]: -0.995 (inactive)

CCNC(=O)[C@H]1O[C@@H](n2cnc3c(N)ncnc32)C(O)[C@H]1O (stereo partly drawn)
period change [1]: -0.025 h (inactive) | inhibition [2]: 0% (inactive) | fluorescence ratio (interference) [3]: 1 (inactive) | fold change ([4]; stronger effect = lower value): 1.03 (inactive) | fold change [4, 10]: 1.36 | cell count [4, 11]: 9250 | cell count [4, 12]: 8960 | outcome [5]: inactive | z-score [6]: 0.625 (inactive)

CCCCC/C=C\C/C=C\C/C=C\C/C=C\CCCCCC(=O)NCCO
survival [7]: 86.3 (inactive) | fold change ([4]; stronger effect = lower value): 1.02 (inactive) and 1.04 (inactive) | fold change [4, 10]: 1.64 and 1.22 | cell count [4, 11]: 5810 and 5940 | cell count [4, 12]: 5700 and 5690 | fold fluorescence [8]: 5.48 (inactive)

Cc1c(N)nc(C(CC(N)=O)NCC(N)C(N)=O)nc1C(=O)NC(C(=O)NC(C)C(O)C(C)C(=O)NC(C(=O)NCCc1nc(-c2nc(C(=O)NCCC[S+](C)C)cs2)cs1)C(C)O)C(OC1OC(CO)C(O)C(O)[C@H]1OC1OC(CO)C(O)C(OC(N)=O)C1O)c1cnc[nH]1 (stereo partly drawn)
fold change [4, 13]: 1.05 (inactive) | fold change [4, 10]: 0.471 | cell count [4, 11]: 3100 | cell count [4, 12]: 2960 | z-score [9, 14]: -0.352 (inactive) | z-score [9, 15]: -0.104

O=c1ccc2cc(OC3OC(CO)C(O)C(O)C3O)c(O)cc2o1 (stereo not drawn)
fold change [4, 13]: 0.961 (inactive) | fold change [4, 10]: 0.851 | cell count [4, 11]: 9070 | cell count [4, 12]: 9440 | z-score [9, 14]: -0.23 (inactive) | z-score [9, 15]: 0.0251

CC1CC[C@@]2(OC1)O[C@H]1C[C@H]3[C@@H]4CC=C5CC(O[C@@H]6OC(CO)C(O[C@@H]7OC(C)C(O)C(O)C7O)C(O)C6O[C@@H]6OC(C)C(O)C(O)C6O)CC[C@]5(C)[C@@H]4CC[C@]3(C)[C@@H]1C2C (stereo partly drawn)
fold change [4, 13]: 0.658 (active) | fold change [4, 10]: 1.39 | cell count [4, 11]: 1180 | cell count [4, 12]: 1800 | z-score [9, 14]: 2.01 (active) | z-score [9, 15]: -1.08

CCCN1CCO[C@@H]2c3cc(O)ccc3OC[C@@H]21
fold change [4, 13]: 0.947 (inactive) | fold change [4, 10]: 0.482 | cell count [4, 11]: 8140 | cell count [4, 12]: 8590 | z-score [9, 14]: 0.111 (inactive) | z-score [9, 15]: 0.146

O=[N+]([O-])C=Cc1ccc2c(c1)OCO2
fold change [4, 13]: 0.859 (inactive) | fold change [4, 10]: 0.554 | cell count [4, 11]: 5450 | cell count [4, 12]: 6350 | z-score [9, 14]: 0.246 (inactive) | z-score [9, 15]: -0.259

NC(N)=NOCCC(N)C(=O)O (stereo not drawn)
inhibition [2]: 0% (inactive) | fluorescence ratio (interference) [3]: 1.1 (inactive) | fold change ([4]; stronger effect = lower value): 0.949 (inactive) | fold change [4, 10]: 1.82 | cell count [4, 11]: 9120 | cell count [4, 12]: 9610 | outcome [5]: inactive | z-score [6]: 0.49 (inactive)

O=C1C=CC[C@@H]2[C@@H]3CCCN4CCC[C@@H](CN12)[C@@H]34
fold change [4, 13]: 0.92 (inactive) | fold change [4, 10]: 0.733 | cell count [4, 11]: 9530 | cell count [4, 12]: 10400 | z-score [9, 14]: -0.329 (inactive) | z-score [9, 15]: 0.595

C#C[C@@]1(O)C=C[C@H]2[C@@H]3CCC4=CC(=O)CC[C@@H]4[C@@H]3CC[C@@]21CC
fold change [4, 13]: 0.87 (inactive) | fold change [4, 10]: 1.21 | cell count [4, 11]: 7070 | cell count [4, 12]: 8120 | z-score [9, 14]: -0.518 (inactive) | z-score [9, 15]: 0.382

C[C@]12CCC(O)CC1=CC[C@@H]1[C@H]2CC[C@]2(C)C(=O)CC[C@@H]12 (stereo partly drawn)
fold change ([4]; stronger effect = lower value): 0.867 (inactive) | fold change [4, 10]: 0.858 | cell count [4, 11]: 8270 | cell count [4, 12]: 9530 | z-score [9, 14]: -0.412 (inactive) | z-score [9, 15]: 0.289

CCc1cc2c(s1)-n1c(C)nnc1CN=C2c1ccccc1Cl
fold change ([4]; stronger effect = lower value): 0.948 (inactive) | fold change [4, 10]: 0.493 | cell count [4, 11]: 8260 | cell count [4, 12]: 8710 | z-score [9, 14]: -0.248 (inactive) | z-score [9, 15]: -0.187

Clc1ccc(C(Cn2ccnc2)OCc2ccc(Sc3ccccc3)cc2)c(Cl)c1 (stereo not drawn)
fold change [4, 13]: 0.851 (inactive) | fold change [4, 10]: 0.891 | cell count [4, 11]: 6850 | cell count [4, 12]: 8050 | z-score [9, 14]: -0.265 (inactive) | z-score [9, 15]: 0.16

COC1=C[C@@H]2C3Cc4ccc(OC)c(O)c4[C@]2(CCN3C)CC1=O
fold change ([4]; stronger effect = lower value): 0.895 (inactive) | fold change [4, 10]: 0.909 | cell count [4, 11]: 8920 | cell count [4, 12]: 9970 | z-score [9, 14]: -0.311 (inactive) | z-score [9, 15]: 0.879

C=C1C[C@@H]2[C@@H](CC[C@@]3(C)C(=O)CC[C@@H]23)[C@@]2(C)C=CC(=O)C=C12
fold change ([4]; stronger effect = lower value): 1.01 (inactive) | fold change [4, 10]: 1.02 | cell count [4, 11]: 7640 | cell count [4, 12]: 7540 | z-score [9, 14]: -0.495 (inactive) | z-score [9, 15]: 0.156

N=C(N)c1ccc(CS(=O)(=O)F)cc1
inhibition [2]: -2% (inactive) | fluorescence ratio (interference) [3]: 1 (inactive) | fold change ([4]; stronger effect = lower value): 1.04 (inactive) | fold change [4, 10]: 1.07 | cell count [4, 11]: 11100 | cell count [4, 12]: 10700 | outcome [5]: inactive | z-score [6]: 0.445 (inactive)

Cc1cc(C(=O)CN2CCCC2)c(C)n1-c1ccc(F)cc1
fold change ([4]; stronger effect = lower value): 0.909 (inactive) | fold change [4, 10]: 0.246 | cell count [4, 11]: 8040 | cell count [4, 12]: 8840 | z-score [9, 14]: -0.384 (inactive) | z-score [9, 15]: 0.483

CN(C)C1C(=O)C(C(N)=O)=C(O)[C@@]2(O)C(=O)C3=C(O)c4c(O)cccc4[C@@](C)(O)[C@H]3C(O)[C@@H]12 (stereo partly drawn)
fold change [4, 13]: 0.897 (inactive) | fold change [4, 10]: 0.837 | cell count [4, 11]: 7930 | cell count [4, 12]: 8840 | z-score [9, 14]: -0.21 (inactive) | z-score [9, 15]: 0.479
